± gives the standard deviation of the averaged measurements.
Test system: SUM149
Experiment: percent difference in area under dose-response curve of relative cell number, RPMI vs HPLM; higher = drug relatively more effective in HPLM than RPMI (negative = less effective in HPLM)
Conditions: treatment time: 72 h; dose range: 10-point, 1 nM to 20 µM; media compared: RPMI vs HPLM

First: CO[C@H]1C[C@@H]2CC[C@@H](C)[C@@](O)(O2)C(=O)C(=O)N2CCCC[C@H]2C(=O)O[C@H]([C@H](C)C[C@@H]2CC[C@@H](O)[C@H](OC)C2)CC(=O)[C@H](C)/C=C(\C)[C@@H](O)[C@@H](OC)C(=O)[C@H](C)C[C@H](C)/C=C/C=C/C=C/1C [Rapamycin]
Second: COc1cc2c(N3CCN(C(=O)Nc4ccc(OC(C)C)cc4)CC3)ncnc2cc1OCCCN1CCCCC1 [Tandutinib]
The “percent difference in area under dose-response curve” value (“percent difference in area” below) of the first is higher: 12.8% for the first, -4.18% for the second.

Going from O=C(Nc1ccc(OC(F)(F)F)cc1)c1sccc1NCc1ccnc2ccccc12 to CC(C)(C)c1ccc(S(=O)(=O)NCc2ccc(C(=O)Nc3cccnc3)cc2)cc1, the “percent difference in area” value falls from 6.56% to -12.4%.

Compared with Cc1cc(Nc2cc(N3CCN(C)CC3)nc(Sc3ccc(NC(=O)C4CC4)cc3)n2)n[nH]1, Cc1nc(Nc2ncc(C(=O)Nc3c(C)cccc3Cl)s2)cc(N2CCN(CCO)CC2)n1 [Dasatinib] is higher in “percent difference in area” value: -14.9% for the first, 41.7% for the second.

First: CN(c1ncccc1CNc1nc(Nc2ccc3c(c2)CC(=O)N3)ncc1C(F)(F)F)S(C)(=O)=O
Second: COc1ccccc1-c1cc(Nc2cccc(CS(N)(=O)=O)c2)ncn1
The “percent difference in area” value of the first is lower: -16.2% for the first, -3.21% for the second.

Nc1ccn([C@@H]2O[C@H](CO)[C@@H](O)C2(F)F)c(=O)n1 [Gemcitabine] and Nc1ncn([C@H]2C[C@H](O)[C@@H](CO)O2)c(=O)n1 [Decitabine] are within error of each other in “percent difference in area” value: -24.6 ± 5.4% for the first, -25.4% for the second.

Compared with CN(N=O)C(=O)N[C@@H](C=O)[C@@H](O)[C@H](O)[C@H](O)CO [Streptozotocin], CC(C)C[C@H](NC(=O)[C@H](Cc1ccccc1)NC(=O)c1cnccn1)B(O)O [Bortezomib] is lower in “percent difference in area” value: -5.59% for the first, -29.8% for the second.

First: CN1CCN(c2cccc(Nc3nc4c(-c5ccc(S(C)(=O)=O)cc5)cccn4n3)c2)CC1
Second: CN1CCN(c2ccc3nc(-c4c(N)c5c(F)cccc5[nH]c4=O)[nH]c3c2)CC1 [Dovitinib]
The “percent difference in area” value of the first is lower: -13.7% for the first, -0.391% for the second.

First: CS(=O)(=O)CCNCc1ccc(-c2ccc3ncnc(Nc4ccc(OCc5cccc(F)c5)c(Cl)c4)c3c2)o1 [Lapatinib_Ditosylate]
Second: CC(C)Oc1ccc(C(=O)N[C@H](CNC(=O)CN(C)C)Cc2ccc(-c3cn4cccc([C@H](C)O)c4n3)cc2)cc1Cl
The “percent difference in area” value of the first is higher: -5.86% for the first, -23.9% for the second.

First: N#CCNC(=O)c1ccc(-c2ccnc(Nc3ccc(N4CCOCC4)cc3)n2)cc1
Second: Cc1cc(N2CCOCC2)cc2[nH]c(-c3c(NC[C@@H](O)c4cccc(Cl)c4)cc[nH]c3=O)nc12
The “percent difference in area” value of the first is higher: 7.22% for the first, -6.07% for the second.

Compared with CCOC(=O)c1[nH]c2cc(Cl)ccc2c1C(C(=O)NC(C)(C)C)N(C=O)Cc1ccc(Cl)cc1 (centres undefined), CC(C)(C)C(=O)Nc1ccc2c(c1)C(=O)C(=O)c1ccccc1-2 is higher in “percent difference in area” value: 0.502% for the first, 2.11% for the second.

Compared with O=c1[nH]cc(F)c(=O)[nH]1 [5_Fluorouracil], NC(=O)Nc1sc(-c2ccc(F)cc2)cc1C(N)=O is higher in “percent difference in area” value: 0.782% for the first, 6.37% for the second.

First: CCC(C)n1ncn(-c2ccc(N3CCN(c4ccc(OCC5COC(Cn6cncn6)(c6ccc(Cl)cc6Cl)O5)cc4)CC3)cc2)c1=O (centres undefined) [Itraconazole]
Second: C[C@@H](Oc1cc(-n2cnc3ccc(CN4CCN(C)CC4)cc32)sc1C(N)=O)c1ccccc1C(F)(F)F
The “percent difference in area” value of the first is higher: -12% for the first, -20.5% for the second.

Compared with NC1(c2ccc(-c3nc4ccn5c(=O)[nH]nc5c4cc3-c3ccccc3)cc2)CCC1, CC(C)c1cc(-c2n[nH]c(=O)n2-c2ccc3c(ccn3C)c2)c(O)cc1O [Ganetespib] is lower in “percent difference in area” value: 0.884% for the first, -31.8% for the second.

First: O=C(NOC[C@H](O)CO)c1ccc(F)c(F)c1Nc1ccc(I)cc1F
Second: Cc1ccc(C(=O)c2cc(O)c(O)c([N+](=O)[O-])c2)cc1 [Tolcapone]
The “percent difference in area” value of the first is lower: -8.94% for the first, -5.18% for the second.

Compared with O=C(O)Cc1cccc(OCCCN(Cc2cccc(C(F)(F)F)c2Cl)CC(c2ccccc2)c2ccccc2)c1, Cc1ccc([C@@H]2O[C@H](CO)[C@@H](O)[C@H](O)[C@H]2O)cc1Cc1ccc(-c2ccc(F)cc2)s1 [Canagliflozin] is lower in “percent difference in area” value: 1.28% for the first, -4.56% for the second.

Going from Oc1nc(-c2ccc(C(F)(F)F)cc2)nc2c1CSCC2 to CC[C@@]1(O)C(=O)OCc2c1cc1n(c2=O)Cc2cc3c(CN(C)C)c(O)ccc3nc2-1 [Topotecan_HCl], the “percent difference in area” value falls from -0.882% to -48.7%.

Going from COc1cc(OC2CCN(C)CC2)ccc1Nc1ncc2c(n1)n(C1CCCC1)c(=O)n2C to N[C@H](C(=O)O)[C@@H]1CC(Cl)=NO1 [Acivicin], the “percent difference in area” value rises from -4.5% to 9.22%.

From the supplement of paper PMC11383364
